This passage reports growth results from PubChem BioAssay (NCI).

Among the test systems are T-47D breast; BT-549 breast; MDA-MB-435 melanoma; SW-620 colon; MCF7 breast; HCT-116 colon; HCC-2998 colon; KM12 colon.
What all share (test): NCI-60 one-dose screen, 48 h (100 = growth as untreated, 0 = no growth, -100 = all killed)
What all share (conditions): 10 µM unless noted

About 83,000 compounds went through this panel and 20% of them were active in at least one assay; those are over-represented in the sample as a whole.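 Cells were grown in 96-well plates and exposed to the test compound at a single concentration for 48 hours; results are reported as percent growth, with values below 10 considered active.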 Unmarked numbers belong to inactive results. Activity calls are given as the source filed them.

As to `C[C@H]1[C@H]2[C@H]3CC[C@@H]4[C@@]5(C)CC[C@H](O)C(C)(C)[C@@H]5CC[C@@]4(C)[C@]3(C)CC[C@]23CO[C@]1(C)[C@@H](C(=O)/C=C\c1cccnc1)C3`, the growth is 30.2% with T-47D breast; 57.2% in the test on BT-549 breast; 34.5% in the test on MDA-MB-435 melanoma; 32.3% with SW-620 colon; 23.7% in the test on MCF7 breast; 14.4% in the test with HCT-116 colon. In addition, the results for the growth in the test with HCC-2998 colon and in the test on KM12 colon were 69.9% and 54.4%, respectively.

As for `Cc1nn(-c2ccccc2)c(-n2ccnc2)c1/C=N/Nc1nc(-c2ccc(F)cc2)cs1`, the growth is 31.1% in the test with T-47D breast; 75.3% in the test on BT-549 breast; 85.2% in the test with MDA-MB-435 melanoma; 88.4% with SW-620 colon; 72.3% in the test with MCF7 breast; 67.8% with HCT-116 colon. The growth is 104% in the test on HCC-2998 colon and 90.4% with KM12 colon.

On to `COc1ccc2c(c1)nc(NNC(=O)c1cnccn1)c1cccn12`, for which the growth in the test on T-47D breast was 22.4%; in the test on BT-549 breast, 37.9%; with MDA-MB-435 melanoma, 33.7%; in the test with SW-620 colon, 29.6%; in the test on MCF7 breast, 10.7%; in the test with HCT-116 colon, 20.3%. Besides, the growth with HCC-2998 colon is 49.7%; in the test with KM12 colon, 24.8%.

Regarding `COc1cc2cc(Oc3ccc(NC(=O)Nc4ccc(Cl)c(Cl)c4)cc3)c(C)nc2cc1OCCN1CCOCC1`, the growth is 75.1% with T-47D breast; 72.5% in the test on BT-549 breast; 91.8% in the test with MDA-MB-435 melanoma; 104% with SW-620 colon; 60.1% in the test with MCF7 breast; 86.1% with HCT-116 colon. For the same compound, the growth with HCC-2998 colon was 116%; in the test with KM12 colon, 91.7%.

Regarding `COc1ccc2sc3c(NCCCN(C)C)nc4ccccc4c3c(=O)c2c1`, the growth with T-47D breast is 93.6%; in the test on BT-549 breast, 69.4%; in the test on MDA-MB-435 melanoma, -46.9% (active); in the test on SW-620 colon, -77.2% (active); with MCF7 breast, 41.5%; in the test with HCT-116 colon, -88.7% (active). For the same compound, the growth was -90.8% (active) in the test with HCC-2998 colon and -47.2% (active) with KM12 colon.

Take `C=C1C(=O)O[C@H]2[C@H]1CC/C(COC(=O)C(C)c1ccc(CC(C)C)cc1)=C\CC[C@@]1(C)O[C@@H]21` (stereo not given in full): the growth is -35% (active) with T-47D breast; -1.34% (active) in the test with BT-549 breast; -11.7% (active) in the test on MDA-MB-435 melanoma; -60.1% (active) in the test on SW-620 colon; 9.15% (active) in the test with MCF7 breast; -73.7% (active) in the test on HCT-116 colon. Further, the growth was 72.2% in the test with HCC-2998 colon and 31.8% in the test with KM12 colon.

Consider `CC([C@H]1CCC2C3CCC4C[C@@H](NC=O)CC[C@]4(C)C3CC[C@@]21C)N(C)C` (stereo not given in full), for which the growth in the test on T-47D breast is -40.6% (active); in the test on BT-549 breast it was 30.7%; in the test on MDA-MB-435 melanoma, -46.1% (active); in the test on SW-620 colon it was -71.5% (active); in the test on MCF7 breast, -23.1% (active); in the test with HCT-116 colon it was -66.2% (active). Further, the values for the growth in the test with HCC-2998 colon and with KM12 colon were -67.2% (active) and -21.1% (active), respectively.

For `CC(=O)c1ccc(Nc2nc(C(C)=O)c(C)s2)cc1`, the growth in the test with T-47D breast is 92.4%; in the test with BT-549 breast, 105%; in the test on MDA-MB-435 melanoma it was 100%; in the test on SW-620 colon, 96.2%; in the test on MCF7 breast, 83.6%; in the test with HCT-116 colon, 104%. Further, the figures for the growth in the test on HCC-2998 colon and in the test on KM12 colon were 98.3% and 98.5%, respectively.

As for `N/C(=N\c1nc2ccccc2s1)NC(=O)Nc1cccc2ccccc12`, the growth with T-47D breast is 38.5%; with BT-549 breast, 71.6%; with MDA-MB-435 melanoma, -27.7% (active); in the test with SW-620 colon, 19.7%; in the test with MCF7 breast, 23.1%; in the test on HCT-116 colon, 0.264% (active). Besides, the growth in the test with HCC-2998 colon is 38.9%; in the test with KM12 colon it was 14.7%.

For `CN1CCN(c2ccc(-c3cnc4c(-c5csc6ccccc56)cnn4c3)cc2)CC1`, the growth in the test on T-47D breast is -7.17% (active); with BT-549 breast, -39.3% (active); with MDA-MB-435 melanoma, -46.1% (active); in the test with SW-620 colon, -5.95% (active); with MCF7 breast, -22.5% (active); in the test with HCT-116 colon, -23.8% (active). Further, the growth was 24.8% with HCC-2998 colon and -3.74% (active) in the test with KM12 colon.

Turning to `COc1ccc(C(=O)C(C)C)c2ccccc12`, the growth in the test on T-47D breast was 92.2%; with BT-549 breast, 113%; with MDA-MB-435 melanoma, 97.9%; with SW-620 colon, 95.2%; with MCF7 breast it was 107%; in the test with HCT-116 colon, 101%. The growth with HCC-2998 colon is 107%; in the test on KM12 colon it was 101%.

With `N#CC1=C(N)Oc2c(sc3c(Br)cccc23)C1c1ccc([N+](=O)[O-])cc1` (stereo not given), the growth in the test on T-47D breast is 64.9%; in the test with BT-549 breast, 28.8%; in the test on MDA-MB-435 melanoma, -58.4% (active); in the test with SW-620 colon it was 18.1%; in the test with MCF7 breast, 10.2%; in the test on HCT-116 colon it was 8.77% (active). For the same compound, the growth was 10.2% with HCC-2998 colon and 8.9% (active) in the test on KM12 colon.

On to `CCCCCCNC(=O)Oc1ccc(/C(=C(\C)c2ccc(Cl)cc2)c2ccc(OCCCN(C)C)cc2)cc1`, for which the growth with T-47D breast is 61.1%; with BT-549 breast, 90.6%; in the test on MDA-MB-435 melanoma, 72.4%; in the test on SW-620 colon, 87.9%; in the test with MCF7 breast, 25.2%; in the test with HCT-116 colon, 36.9%. Also, the growth is 82.3% with HCC-2998 colon and 59.6% in the test with KM12 colon.

For the compound `OC(c1ccccc1)C(NC(Cc1ccccc1)c1ccccc1)c1ccccc1` (stereo not given), the growth in the test on T-47D breast was 73.6%; with BT-549 breast it was 91.4%; in the test on MDA-MB-435 melanoma it was 97.9%; with SW-620 colon, 90%; in the test with MCF7 breast, 104%; in the test with HCT-116 colon it was 77.1%. In addition, the growth in the test on HCC-2998 colon was 96.1%; in the test on KM12 colon it was 89.1%.

As to `O=c1[nH][n+](-c2ccc(Br)cc2)no1`, the growth is 28.1% in the test with T-47D breast; 83.1% in the test on BT-549 breast; 22.6% with MDA-MB-435 melanoma; 36.8% with SW-620 colon; 32.8% in the test on MCF7 breast; 79% in the test with HCT-116 colon. The growth was 12.7% in the test with HCC-2998 colon and 23.3% with KM12 colon.
